# Sampled rows, rich in hits. Any-hit rate of the full collection: about 5.7%.
# ATXN2 expr inh = Primary qHTS for Inhibitors of ATXN expression; HEK-293 ATXN2-luciferase reporter, luminescence, 24 h; Potency, µM (highest dose often 57 µM), without a hit: top-dose activity change, negative = inhibition, hits mostly inhibitors; 360,000 tested, 0.72% active; further: potency means the concentration at half of the fitted maximal effect; on the % scale 0 is the no-effect control and ±100 the full control effect; nearly all actives have a fitted effect of over 55% in size
#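 ATXN2-luciferase reporter cells (luciferase flanked by upstream and downstream ATXN2 gene portions) were treated 24 h at 37 °C with compounds at up to 57 uM. SteadyGlo luminescence gave expression; GF-AFC fluorescence gave viability.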
# HepG2 tox = qHTS for Inhibitors of TGF-b: Cytotox Counterscreen | HepG2 CAGA-GFP viability, ATP luminescence, 18 h | Potency, µM (top dose mostly 46.1 µM), for the others: top-dose activity change, negative = cytotoxicity, actives largely listed as cytotoxic | 410,000 tested, 0.76% active; further: potency means the concentration at half of the fitted maximal effect
#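 HepG2 CAGA-GFP cells (1000/well, DMEM with 1% FBS) received compound, then TGF-beta at 500 pg/mL final, and were incubated 18 hours at 37 degrees C. Viability was read by CellTiter-Glo luminescence. Media-only wells were set as complete cell-killing and DMSO as no toxicity.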
# TGFb SMAD3 inh = qHTS for Inhibitors of TGF-b; Potency, µM (series often up to 46.1 µM), for inactives: at the highest dose activity, negative = inhibition, hits mostly inhibitors; HepG2 CAGA-GFP TGF-b/SMAD3 reporter, GFP fluorescence, 18 h; TGF-beta stimulated, 500 pg/mL final; 410,000 tested, 1.2% active; further: potency means the concentration at half of the fitted maximal effect; on the % scale 0 is the no-effect control and ±100 the full control effect; nearly all actives have a fitted effect of over 65% in size
#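 GFP signal (ex488/em500-530) from TGF-beta-stimulated HEPG2 CAGA-GFP cells, 500 pg/mL final, 18 h at 37 degrees C in DMEM plus 1% FBS, normalized to unstimulated and DMSO-stimulated controls.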
# IL1B secr inh = qHTS for Inhibitors of Inflammasome Signaling: IL-1-beta AlphaLISA Primary Screen; THP-1 LPS/ATP IL-1B secretion, AlphaLISA, 16 h; hits give low values; activity change, % at 57.5 µM; 360,000 tested, 4.7% active; in the data active means activity change below about -50%; inconclusive means mostly about -30% to -49%; further: on the % scale 0 is the no-effect control and ±100 the full control effect
#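 Secreted IL-1B measured by AlphaLISA bead assay after 16 h compound exposure of THP-1 cells; compounds (final up to 57.5 uM) added 1 h before LPS (250 ng/mL) and ATP (1.25 mM) stimulation; lower signal means less secretion.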
# ATXN viability = Viability Counterscreen for Primary qHTS for Inhibitors of ATXN expression; S2 cells (HEK-293 line with an ATXN2-luciferase reporter) viability, CellTiter-Fluor protease fluorescence, 24 h; Potency, µM (doses to about 56.7 µM), most hits filed as cytotoxic; 400,000 tested, 0.49% active; AID 651635, 2014; further: potency means the concentration at half of the fitted maximal effect; nearly all actives have a fitted effect of over 40% in size
# Numbers without * were called inactive; i = inactive; u = inconclusive; x = not tested or not shown; ! = not confirmed by another sample. Unless noted, the call rests on the fitted dose curve; in most records, active means well fitted curve in the direction sought with a large enough effect; inconclusive means small, poorly fitted or top-dose-only effect, or another doubt; inactive means no such curve, though single readings can be large; an effect the other way counts as inactive or inconclusive.
SMILES,ATXN2 expr inh,HepG2 tox,TGFb SMAD3 inh,IL1B secr inh,ATXN viability
Cc1ccc(O)c(NC(=O)c2ccc(Br)c(S(=O)(=O)N3CCCCC3)c2)c1,u,14µM*,u,x,u
Brc1ccc2c(c1)OCCOCCOc1cc(Br)ccc1OCCOCCOCCO2,16µM*,-41%,u,-56*,u
Oc1cc(-c2ccncc2)cc2cccnc12,3.5µM*,11µM*,u,x,i
COc1ccc(C(C[N+](=O)[O-])c2c(-c3ccccc3)cc3ccccn23)cc1 (stereo unspecified),-26%,-43%,-17%,-20,u
Cc1cc(C)c2nc(NC(=O)C3CC(=O)N(Cc4ccco4)C3)sc2c1 (stereo unspecified),-19%,14%,-3%,-71*,i
CN(/N=C/c1ccc(O)cc1O)c1ncc(C(F)(F)F)cc1Cl,-28%,13µM*,u,-23,u
CCc1nc(SCC(=O)N2CCCC2)c2ccccc2n1,29%,-2%,3%,-94*,i
COc1cc(OC)c(NC(=O)N2CCc3cc(OC)c(OC)cc3C2CC(=O)O)cc1Cl (stereo unspecified),x,1%,4%,x,x
Cc1ccc(S(=O)(=O)NC2=C(N3CCN(c4ccccc4F)CC3)C(=O)c3ccccc3C2=O)cc1,4%,9%,-22%,-64*!,u
CC(NC(=O)c1ccc(-c2ccccc2)cc1)C(c1ccccc1)N1CCOCC1 (stereo unspecified),-11%,-22%,-23%,0,i
CN(C)C(CNC(=O)CCc1nc2cc(Cl)ccc2n(Cc2ccccc2)c1=O)c1ccccc1 (stereo unspecified),-10%,-13%,u,-67*,u
COc1ccc(C2C=C(c3ccccc3)Nc3nc(NC(=O)/C=C/c4ccc(F)cc4)nn32)cc1 (stereo unspecified),1%,-2%,1%,x,i
CC(=O)N1CCc2cc(CNS(=O)(=O)c3ccccc3C(F)(F)F)ccc21,x,-22%,1%,x,x
CC[n+]1ccnc2ccccc21,x,3.5µM*,3.2µM*,x,x
O=C(COC(=O)CCC1CCCC1)Nc1cccc(S(=O)(=O)N2CCOCC2)c1,-2%,-22%,18%,-87*,i
O=C(CN1CCN(CCOCCO)CC1)N1c2ccccc2Sc2ccc(Cl)cc21,-2%,-21%,7%,-18,i
Brc1cccc(-c2nnn3c2nc(N2CCCCC2)c2ccccc23)c1,2%,6%,9%,x,i
COc1ccc(Cl)cc1-c1cc2c(c(OC)c1)OCCN(Cc1cccn1-c1nccs1)C2,x,x,x,x,i
CCOc1ccccc1CNC(=O)c1cccc(NC(=O)c2nsc3ccccc23)c1,8%,-50%,u,x,u
C=CC[C@@H](CC(=O)N(CCO)Cc1ccccc1)C(=O)N[C@H](COC(=O)[C@@H](CC=C)CC(=O)OC(C)(C)C)Cc1c[nH]c2ccccc12,u,-43%,13µM*,-56*,x
C#CC(C)(CC)OC(=O)c1ccccc1C(=O)O (stereo unspecified),7%,x,x,x,i
COc1ccc(S(=O)(=O)Nc2ccc(O)c(Sc3ncn[nH]3)c2)cc1,6%,0%,1%,1,i
COc1ccccc1N1CCN(Cc2nc(-c3ccc(F)cc3)oc2C)CC1,x,-21%,u,-2,u
Cc1c(Cl)cccc1NC(=O)c1ccc2nc(C(C)C)oc2c1,x,-17%,-2%,x,x
CCCS(=O)(=O)Nc1cc(-c2cn3cccc(C)c3n2)ccc1C,37%,-10%,-14%,x,i
CC(C)(C)n1cnc2cc(NCc3ccc(Br)cc3)ccc21,30%,-33%,u,u,u
Cc1ccc(NC(=O)CSc2cn(CC(=O)N3CCOCC3)c3ccccc23)cc1Cl,x,-20%,u,x,x
O=C(N/N=C/c1c[nH]c2ccccc12)c1cc(-c2cccc3ccccc23)n[nH]1,-4%,-24%,u,-52*,i
COCCn1ccc2c(OCC(=O)Nc3cccc(OC)c3)cccc2c1=O,-16%,-5%,-6%,x,i
Cc1nc(Sc2ccccc2)c(C#N)c(C)c1[N+](=O)[O-],-9%,-38%,-15%,x,i
